Measurements: the supplement of paper PMC3545927
Some of the results follow. No count for the full screen is at hand.

Biological target: furin, P09958
Test: furin cleavage Z-score vs untreated control; higher = more cleavage, active = 3.5 or more, inactive = 1 or less, 8 variable residues between constant flanks
Protocol: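 Multiplexed peptide-cDNA fusion cleavage assay. 8-mer variable peptides flanked by constant Cys-Ala (N-term) and Ala-Gly-Asn-Ala-Ser-Ala-Ser-Ala (C-term) and conjugated to a cDNA oligonucleotide were bead-immobilised via the N-terminus. They were treated with purified furin at a 1:10 enzyme:substrate ratio in 50 mM HEPES pH 7.5, 1 mM CaCl2, 100 mM NaCl for 7.5, 15 or 30 min. Released cDNA was counted by next-generation sequencing, and log counts versus no-furin controls were lowess-adjusted and converted to robust Z-scores.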

furin, P09958, sequence (P09958 whole entry): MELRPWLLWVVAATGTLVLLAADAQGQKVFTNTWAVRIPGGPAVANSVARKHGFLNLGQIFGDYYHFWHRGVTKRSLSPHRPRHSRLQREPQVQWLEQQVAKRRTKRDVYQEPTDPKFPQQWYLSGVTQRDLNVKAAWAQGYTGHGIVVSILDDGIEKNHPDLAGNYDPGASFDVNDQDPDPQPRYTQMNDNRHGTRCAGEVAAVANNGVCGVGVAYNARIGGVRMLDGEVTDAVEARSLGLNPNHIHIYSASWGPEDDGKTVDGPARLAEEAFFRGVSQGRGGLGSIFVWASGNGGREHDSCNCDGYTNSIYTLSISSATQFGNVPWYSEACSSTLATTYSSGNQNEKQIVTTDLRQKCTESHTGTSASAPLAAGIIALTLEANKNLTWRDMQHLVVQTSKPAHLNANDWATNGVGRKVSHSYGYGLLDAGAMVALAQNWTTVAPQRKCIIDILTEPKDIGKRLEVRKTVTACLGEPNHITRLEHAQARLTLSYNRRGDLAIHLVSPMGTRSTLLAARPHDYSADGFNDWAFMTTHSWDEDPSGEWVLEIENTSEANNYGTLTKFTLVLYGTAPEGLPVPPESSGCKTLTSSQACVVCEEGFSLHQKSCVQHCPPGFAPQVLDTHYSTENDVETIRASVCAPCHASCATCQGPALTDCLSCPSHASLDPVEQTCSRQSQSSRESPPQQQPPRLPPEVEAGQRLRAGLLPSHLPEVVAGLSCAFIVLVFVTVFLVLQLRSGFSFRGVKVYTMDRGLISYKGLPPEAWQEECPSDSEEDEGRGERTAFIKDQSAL

| Sequence | furin cleavage Z-score (7.5 min) | furin cleavage Z-score (15 min) | furin cleavage Z-score (30 min) |
| --- | --- | --- | --- |
| CASTPCSGHLAGNASASA [HC2536] | -0.918 (inactive) | -1.44 (inactive) | -0.11 (inactive) |
| CATDNRSRKRAGNASASA [FS-1658] | -0.57 (inactive) | 0.304 (inactive) | -1.94 (inactive) |
| CAEVCTSTWVAGNASASA [HC2200] | -1.07 (inactive) | -0.375 (inactive) | 0.694 (inactive) |
| CAAVEVDGAGAGNASASA [CS7] | 0.521 (inactive) | 0.0281 (inactive) | -2.24 (inactive) |
| CASLKRQKRQAGNASASA [FS-502] | 11.6 (active) | 12.1 (active) | 8.85 (active) |
| CASLKRDVSLAGNASASA [FS-2473] | -0.763 (inactive) | 0.0335 (inactive) | 1.41 |
| CAENPCHRPSAGNASASA [HC2341] | -0.397 (inactive) | 1.48 | 0.0102 (inactive) |
| CASSNVSVAHAGNASASA [HC1554] | -2.36 (inactive) | -0.374 (inactive) | -0.657 (inactive) |
| CASDGRGKRHAGNASASA [FS-1277] | 6.1 (active) | 6.45 (active) | 6.27 (active) |
| CALYRLGAVQAGNASASA [HC973] | 0.321 (inactive) | -0.642 (inactive) | 0.286 (inactive) |
| CAKQGVSKRHAGNASASA [FS-261] | 2.25 | 2.44 | 3.51 (active) |
| CAEVIKGGRHAGNASASA [HC852] | -2.02 (inactive) | -1.42 (inactive) | -1.4 (inactive) |
| CALLRRPFRQAGNASASA [FS-1361] | 2.8 | 1.06 | 3.65 (active) |
| CAVQIVSTAAAGNASASA [HC690] | 0.498 (inactive) | -1.18 (inactive) | -0.374 (inactive) |
| CALLRRGKRHAGNASASA [FS-51] | 11 (active) | 10.8 (active) | 8.35 (active) |
| CALLRIPQAIAGNASASA [HC329] | -0.657 (inactive) | -1.81 (inactive) | -0.194 (inactive) |
| CANLLRVFRQAGNASASA [FS-468] | 0.426 (inactive) | -0.885 (inactive) | 0.089 (inactive) |
| CADCEVVTSTAGNASASA [HC2300] | 0.556 (inactive) | 0.654 (inactive) | -0.729 (inactive) |
| CAQVCCSMSYAGNASASA [HC2002] | -0.191 (inactive) | -0.875 (inactive) | 0.558 (inactive) |
| CAMEECSQELAGNASASA [HC1752] | 0.357 (inactive) | -0.13 (inactive) | -0.468 (inactive) |
| CAVGIFRAAVAGNASASA [HC749] | -0.179 (inactive) | -0.141 (inactive) | 0.209 (inactive) |
| CAARVCSCLWAGNASASA [HC525] | -1.84 (inactive) | -1.52 (inactive) | 1.13 |
| CAEKEVPCHRAGNASASA [HC2454] | 0.758 (inactive) | -0.375 (inactive) | 1.43 |
| CAGIDPNIRTAGNASASA [HC797] | -1.41 (inactive) | -0.301 (inactive) | -1.74 (inactive) |
| CATLRRYKRHAGNASASA [FS-964] | 11.2 (active) | 10.9 (active) | 8.76 (active) |
| CAPTGREKRPAGNASASA [FS-75] | 0.811 (inactive) | 0.063 (inactive) | 0.807 (inactive) |
| CAHEGREKRHAGNASASA [FS-1630] | 7.09 (active) | 9.28 (active) | 8.39 (active) |
| CALLWRQEMGAGNASASA [HC1276] | 1.14 | 0.0716 (inactive) | 0.841 (inactive) |
| CADQRPYCWHAGNASASA [HC401] | 0.793 (inactive) | -0.215 (inactive) | 1.33 |
| CALLRRQIRTAGNASASA [FS-1642] | 6.82 (active) | 8.8 (active) | 8.78 (active) |
